# From PubChem BioAssay (NCATS)
# Values joined by “and” are separate entries in the source; they are usually repeats but may differ in a detail not shown here. Identical values can stand only once. Values without a mark were called inactive. Records with an inconclusive call do not appear. A call without a number means that no potency is given here. Active and inactive are the calls of the source. Unless noted, calls follow the shape of the dose curve; as a rule, active = well fitted curve in the direction sought with a large enough effect; inconclusive = small, poorly fitted or top-dose-only effect, or another doubt; inactive = no such curve, though single readings can be large; an effect the other way counts as inactive or inconclusive.
# How the values were obtained:
# [1] = AP1 Signaling Pathway (AID 357; active = well fitted curve in either direction with a large enough effect, not every such curve was filed as active;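 also: ME-180 reporter cells stimulated with EGF at its EC50 level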)
# Procedure, shortened: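 Read-out was the 460nm/530nm emission ratio (excitation 405nm) after CCF4 loading for 2.5 hours at room temperature. Cells carried an AP-1-driven beta-lactamase reporter, were stimulated with EC50 EGF plus compound for 5 hours, and AC50 values came from titrations.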
# [2] = target: Cytochrome P450 1A2 (Homo sapiens) (UniProt P05177); assay: p450-cyp1a2 (AID 410; calls by dose curve; also: potency is read from the fitted curve at half-maximal effect)
# Procedure, shortened: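 Luminescent demethylation readout: Luciferin-ME (100uM, equal to Km) turned over by 20nM CYP1A2 for 60 min at room temperature after NADPH regeneration addition, following 10 min compound preincubation. Normalization used 57 uM furafylline as full inhibition.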
# [3] = NFAT Signaling Pathway (AID 444; active = well fitted curve in either direction with a large enough effect, not every such curve was filed as active;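 also: carbachol stimulus at about its EC50 of 1 µM final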); conditions: Jurkat NFAT-bla M1, carbachol, beta-lactamase ratio, 5 h; at 38 µM (top of the series)
# Procedure, shortened: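 Read-out: CCF4 FRET ratio (460 nm/530 nm) after 1 h RT dye loading, used for %activity and AC50 from titration series. Cells: Jurkat NFAT-β-lactamase/M1 line, treated with compound plus 1 uM carbachol for 5 h, 37 °C.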
# [4] = target: Glucocorticoid receptor (Homo sapiens) (UniProt P04150); assay: GR-GFP Redistribution (AID 450;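 active = compounds whose dose series gives a full or clear partial fitted curve of increased nuclear translocation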; also: potency is read from the fitted curve at half-maximal effect); conditions: U2OS GR-GFP nuclear translocation, laser cytometry, 2 h
# [5] = target: Glucocorticoid receptor (Homo sapiens) (UniProt P04150); assay: GR-EFC Redistribution (AID 451; calls by dose curve; also: potency is read from the fitted curve at half-maximal effect); conditions: CHO-K1 GR-EFC translocation, beta-gal luminescence, 2 h
# Procedure, shortened: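 Translocation of GR-ED fusion to nuclear EA restores b-gal, read by luminescence after 1 h room-temperature detection. Engineered CHO-K1 biosensor cells, 1,000/well, exposed 2 h at 37 C to titrations up to 46 uM final.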
# [6] = target: Mitogen-activated protein kinase 10 (Mus musculus) (UniProt Q61831); assay: JNK3 AlphaScreen Assay (AID 530; active = well fitted curve in either direction with a large enough effect, not every such curve was filed as active;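 also: kinase came from lysate of stimulated human HepG2 cells; signal reports phosphorylation of biotinylated GST-cJun 1-79 at Ser73 with 10 µM ATP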)
# Procedure, shortened: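 qHTS titrations with 15 min compound pre-incubation before adding ATP (10 uM final). Read-out: AlphaScreen of Ser73-phosphorylated biotin-GST-cJun using HepG2 lysate JNK3 activated by IL-1β and TNFα.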
# [7] = target: Cytochrome P450 3A4 (Homo sapiens) (UniProt P08684); assay: qHTS Assay for Activators of Cytochrome P450 3A4 (AID 885); also: nearly all actives have a fitted effect of over 65% in size
# Procedure, shortened: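 Luminescent readout of luciferin formed from 25 uM Luciferin-PPXE (KM level) by 20 nM CYP3A4 in 200 mM KPO4, with 60 min NADPH-driven reaction at room temperature after 10 min compound exposure. Ketoconazole (57 uM) defined 100% inhibition.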
# [8] = target: Muscarinic acetylcholine receptor M1 (Rattus norvegicus) (UniProt P08482); assay: qHTS Assay for Antagonists of Acetylcholine Muscarinic M1 Receptor: Kinetic Measurement of Intracellular Calcium Response (AID 943);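 also: Fluo-4 calcium signal as peak divided by basal fluorescence over 4 min; nearly all actives have a fitted effect of over 75% in size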
# Procedure, shortened: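 Antagonism measured as reduction of carbachol-evoked (EC80, 100 nM final) calcium flux in rat M1-CHO cells after 10 min compound exposure. Fluo-4 signal read kinetically; ratio of maximal to basal fluorescence.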
# [9] = target: Muscarinic acetylcholine receptor M1 (Rattus norvegicus) (UniProt P08482); assay: qHTS Assay for Antagonists of Acetylcholine Muscarinic M1 Receptor: Measurement of IP-One Response (AID 944); also: nearly all actives have a fitted effect of over 75% in size
# Procedure, shortened: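 IP1 accumulation measured via TR-FRET between d2-IP1 and Eu-cryptate anti-IP1 antibody after carbachol (200 nM, EC80) stimulation for 30 min; rat M1-transfected CHO cells received compound 10 min before agonist.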
# [10] = target: Pyruvate kinase (Leishmania mexicana) (UniProt Q27686); assay: qHTS Validation Assay for Inhibitors of Leishmania Mexicana Pyruvate Kinase (AID 945)
# Procedure, shortened: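 Substrate mix (0.5 mM PEP, 0.1 mM ADP, 7 mM MgCl2, 50 mM KCl, pH 7.2 imidazole) received compound by pin tool, then 0.2 nM LmPYK E451W. After 1 h at room temperature, PKLight was added and luminescence measured.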
# [11] = target: Pyruvate kinase PKM (Homo sapiens) (UniProt P14618); assay: qHTS Assay for Activators of Human Muscle Pyruvate Kinase (AID 954; active = well fitted curve in the direction sought with a large enough effect, not every such curve was filed as active)
# Procedure, shortened: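 ATP production by PKM2 detected via luciferase luminescence after 1 h room-temperature reaction (0.1 nM enzyme, PEP at Km 0.5 mM, ADP 0.1 mM, pH 7.2 imidazole buffer). Inhibition scaled to no-enzyme control; activation referenced to 0.3 nM enzyme wells.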
# [12] = target: Alpha-galactosidase (Coffea arabica) (UniProt Q42656); assay: Counterscreen for Glucocerebrosidase Inhibitors: qHTS Assay for Coffee Bean alpha-Galactosidase at pH 4.5 (AID 957)
# Procedure, shortened: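 Fluorogenic qHTS at pH 4.5 (citrate buffer with Tween-20): 2 nM enzyme, 80 uM 4-MU-alpha-galactoside substrate, compound titrated 0.7 nM to 77 uM, 20 min room temperature. Glycine/NaOH stop; 4-MU read Ex 365/Em 440; Hill-equation AC50 against no-enzyme and enzyme controls.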
# [13] = target: Alpha-galactosidase A (Homo sapiens) (UniProt P06280); assay: Counterscreen for Glucocerebrosidase Inhibitors: qHTS Assay for Human alpha-Galactosidase at pH 4.5 (AID 992)
# Procedure, shortened: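 Fluorogenic 1536-well qHTS at pH 4.5 (citrate, Tween-20): 2 nM enzyme, 80 uM 4-MU-alpha-galactoside, 20 min room temperature, NaOH/glycine stop. Titration 0.7 nM to 77 uM, data normalized to no-enzyme and full-activity controls, Hill-fitted AC50.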
# [14] = target: alpha-glucosidase (Oryza sativa, rice) (UniProt Q653V4); assay: Counterscreen for Glucocerebrosidase Inhibitors: qHTS Assay for Rice alpha-Glucosidase at pH 5.0 (AID 997)
# Procedure, shortened: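 Endpoint fluorogenic assay at pH 5.0: compounds (0.7 nM to 77 uM) titrated against 4 nM rice enzyme and 400 uM 4-MU-alpha-glucoside for 20 min at room temperature; NaOH/glycine stop, read ex 365/em 440 nm, Hill-fitted AC50.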
# [15] = target: Alpha-galactosidase (Coffea arabica) (UniProt Q42656); assay: Counterscreen for Glucocerebrosidase Inhibitors: qHTS Assay for Coffee Bean alpha-Galactosidase at pH 5.9 (AID 998)
# Procedure, shortened: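 Fluorogenic 4-MU substrate hydrolysis, 80 uM substrate and 2 nM coffee bean alpha-galactosidase, pH 5.9 citrate buffer, 20 min at room temperature, then NaOH/glycine stop. Titration 0.7 nM–77 uM, normalized to no-enzyme and enzyme controls, AC50 via Hill equation.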
# [16] = target: DNA dC->dU-editing enzyme APOBEC-3G (Homo sapiens) (UniProt Q9HC16); assay: qHTS for inhibitors of Vif-A3G interactions: Validation (AID 588379)
# Procedure, shortened: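 Yellow fluorescence (Ex 488, Em 500-530) of Vif-coexpressing HeLa A3G-eYFP cells, scanned by Acumen cytometer, reports blocked A3G degradation. Cells plated at 700/well overnight at 37 deg C before compound addition, then a further overnight compound incubation at 37 deg C.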
# [17] = target: Furin (Homo sapiens) (UniProt P09958); assay: Furin counterscreen qHTS for Zika virus inhibitors (AID 1347149); also: nearly all actives have a fitted effect of over 70% in size; also: potency is read from the fitted curve at half-maximal effect;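 as to activity change, negative = inhibition: purified recombinant full-length human furin enzyme at 5 nM; fluorescence gain from furin cutting a BOC-RVRR-AMC peptide substrate over 15 min; top concentration of the series differs between compounds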
# Procedure, shortened: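 Counterscreen measures cleavage of 2 microM BOC-RVRR-AMC, below its ~15 microM Km, by 5 nM full-length human furin at pH 7.0 after a 15-min compound preincubation. Inhibition derives from the 15-min fluorescence increase at 37C.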
# [18] = system: Zika virus NS2B-NS3 protease (linked construct); assay: Confirmatory screen NINDS AMC qHTS for Zika virus inhibitors (AID 1347152); also: nearly all actives have a fitted effect of over 70% in size; also: potency is read from the fitted curve at half-maximal effect; as to activity change, negative = inhibition: top concentration of the series differs between compounds
# Procedure, shortened: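 IC50s from 4-parameter Hill fits of percent inhibition, based on AMC fluorescence gain (340/450 nm) over 15 min with 10 microM Bz-Nle-KRR-AMC. Enzyme: 1 nM linked NS2B-NS3 in Tris-HCl pH 8.0; 15-min compound preincubation.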
# [19] = system: Zika virus NS2B-NS3 protease (unlinked complex); assay: Confirmatory screen GU AMC qHTS for Zika virus inhibitors (AID 1347153); also: nearly all actives have a fitted effect of over 70% in size
# Procedure, shortened: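 Compounds were preincubated 15 min at room temperature with 25 nM noncovalent NS2B-NS3 protease at pH 8.0; AMC substrate added at 10 microM and 15-min fluorescence gain (340/450 nm) converted to percent inhibition, fitted 4-parameter.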
# [20] = Confirmatory screen NINDS Rhodamine qHTS for Zika virus inhibitors (AID 1347161);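 also: purified Zika NS2B-NS3 protease with linked NS2B cofactor domain and Rhodamine110 peptide substrate; nearly all actives have a fitted effect of over 60% in size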
# Procedure, shortened: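 qHTS dose-response: 25 nM linked protease, pH 8.0 Tris/Tween buffer, cpd titration, 15 min RT preinc, 1.5 microM Rhod110 peptide, 15 min reaction (~15% conversion), Ex480/Em540; 4-parameter Hill fit.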
# [21] = Vero cells viability qHTS for Zika virus inhibitors (AID 1347167)
# Procedure, shortened: (§1)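 Luminescent ATP readout (CellTiter Glo) after 30 min at 37 degrees C gives viability; cells in DMEM + 4% FBS were treated 24 to 48 hours with compound, following overnight attachment.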
# [22] = HepG2 cells viability qHTS for Zika virus inhibitors (AID 1347168)
# Procedure, shortened: as §1
# [23] = Tertiary RLuc qRT-PCR qHTS assay for Zika virus inhibitors (AID 1347169); also: top concentration of the series differs between compounds; nearly all actives have a fitted effect of over 55% in size
# Procedure, shortened: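 Orthogonal cell-based readout: luminescence measured 1-1.5 hrs after adding live-cell Renilla substrate to Vero cells that had been infected with ZIKV-RLuc (MOI 1-2) post-compound, incubated 48-72 hrs at 37 degrees C.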
# [24] = Primary qHTS for small molecule stabilizers of the endoplasmic reticulum resident proteome: Secreted ER Calcium Modulated Protein (SERCaMP) assay (AID 1508630)
# Procedure, shortened: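 The SH-SY5Y reporter protocol was run at 3 concentrations up to 38.3 uM (primary) or 11 concentrations (follow-up): 16 h compound, 100 nM thapsigargin for 4 h, then extracellular luciferase luminescence.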
# [25] = target: 3',5'-cyclic-AMP phosphodiesterase 4B (Homo sapiens) (UniProt Q07343); assay: qHTS Assay for Inhibitors of PDE-IV (AID 607; active = well fitted activation curve with a large enough effect in the main read-out, with a control signal flat, not every such curve was filed as active)
# Procedure, shortened: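 Cell-based read-out of cAMP via a modified cyclic nucleotide-gated channel and membrane potential dye (535/590 nm) in HEK293 cells expressing PDE4 endogenously. Compounds tested up to 22.9 uM final; 100 uM RO 20-1724 reference.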
# [26] = target: Cytochrome P450 2C9 (Homo sapiens) (UniProt P11712); assay: qHTS Assay for Inhibitors and Substrates of Cytochrome P450 2C9 (AID 883); also: potency is read from the fitted curve at half-maximal effect; nearly all actives have a fitted effect of over 60% in size
# Procedure, shortened: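 Turnover of Luciferin-H (100uM, KM) by 10nM human CYP2C9 was measured over 60 min at 37C with NADPH regeneration; inhibitors and some substrates reduce luminescence. Data normalized to sulphaphenazole 57uM.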
# [27] = target: Ubiquitin carboxyl-terminal hydrolase 1 (Homo sapiens) (UniProt O94782); assay: Inhibitors of USP1/UAF1: Pilot qHTS (AID 504865);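 also: rhodamine fluorescence freed from ubiquitin-rhodamine substrate followed over time; top concentration of the series differs between compounds; nearly all actives have a fitted effect of over 35% in size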
# Procedure, shortened: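 Deubiquitinase activity followed as kinetic rhodamine fluorescence release from 150 nM Ub-Rho. 1 nM USP1/UAF1 with compound, after 15 min room-temperature preincubation, in HEPES pH 7.8 buffer containing TCEP, EDTA, BSA and Tween-20.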
# [28] = system: Zika virus NS2B-NS3 protease; assay: Primary screen GU AMC qHTS for Zika virus inhibitors (AID 1347154); also: nearly all actives have a fitted effect of over 70% in size; also: potency is read from the fitted curve at half-maximal effect
# Procedure, shortened: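 Fluorogenic AMC-substrate cleavage by noncovalent NS2B-NS3 protease complex (25 nM, pH 8.0 Tris buffer with Tween 20) followed for 15 minutes at room temperature (~20% conversion). Percent inhibition from ex340/em450 signal change, fitted by 4-parameter Hill equation.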
# [29] = target: Nucleoprotein (Lymphocytic choriomeningitis virus (strain Armstrong)) (UniProt P09992); assay: qHTS for Inhibitors of the Functional Ribonucleoprotein Complex (vRNP) of Lymphocytic Choriomeningitis Arenaviruses (LCMV): LCMV Primary Screen - GLuc reporter signal (AID 1347086; calls by dose curve; also: nearly all actives have a fitted effect of over 70% in size)
# [30] = Cytotoxicity counterscreen for inhibitors of SARS-CoV-2 cell entry (AID 1645845; calls by dose curve; also: nearly all actives have a fitted effect of over 50% in size)
# Procedure, shortened: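 ATP-content luminescence (ATPLite 1step, 15 min RT) read after 48 h compound exposure of Expi293F cells stably expressing human ACE2; normalized to cells-only wells and media-only wells.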
# [31] = target: Metallo-beta-lactamase type 2 (Klebsiella pneumoniae) (UniProt C7C422); assay: qHTS to identify inhibitors of the New Delhi Metallo-beta-lactamase (NDM): assay validation screen against the NCATS LOPAC Collection (AID 1794843)
# Procedure, shortened: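 Absorbance at 485 nm from nitrocefin turnover (50 uM solution added), read at plateau, gives the read-out. Compounds in DMSO were incubated first with 2 nM final NDM-1 in pH 7.0 HEPES buffer containing 1 uM ZnSO4 and 0.01% Tween20.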
# Chain of Nucleoprotein (Lymphocytic choriomeningitis virus (strain Armstrong)) (P09992 whole entry, looked up): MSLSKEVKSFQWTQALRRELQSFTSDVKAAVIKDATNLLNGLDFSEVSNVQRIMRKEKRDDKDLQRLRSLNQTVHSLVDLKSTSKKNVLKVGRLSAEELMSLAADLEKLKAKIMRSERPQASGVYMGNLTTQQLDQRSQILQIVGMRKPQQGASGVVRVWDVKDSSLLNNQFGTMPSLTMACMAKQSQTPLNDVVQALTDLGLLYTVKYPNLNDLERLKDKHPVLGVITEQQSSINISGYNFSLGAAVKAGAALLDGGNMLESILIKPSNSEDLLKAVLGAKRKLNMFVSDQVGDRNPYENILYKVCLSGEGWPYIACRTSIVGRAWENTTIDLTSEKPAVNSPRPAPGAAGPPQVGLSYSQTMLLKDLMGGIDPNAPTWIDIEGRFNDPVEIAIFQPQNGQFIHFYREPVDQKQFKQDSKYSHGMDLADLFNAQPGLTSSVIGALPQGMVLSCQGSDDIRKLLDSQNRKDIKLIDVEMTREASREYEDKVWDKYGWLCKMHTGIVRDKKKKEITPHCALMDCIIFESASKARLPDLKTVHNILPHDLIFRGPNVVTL
# Chain of Furin (Homo sapiens) (P09958 whole entry, looked up): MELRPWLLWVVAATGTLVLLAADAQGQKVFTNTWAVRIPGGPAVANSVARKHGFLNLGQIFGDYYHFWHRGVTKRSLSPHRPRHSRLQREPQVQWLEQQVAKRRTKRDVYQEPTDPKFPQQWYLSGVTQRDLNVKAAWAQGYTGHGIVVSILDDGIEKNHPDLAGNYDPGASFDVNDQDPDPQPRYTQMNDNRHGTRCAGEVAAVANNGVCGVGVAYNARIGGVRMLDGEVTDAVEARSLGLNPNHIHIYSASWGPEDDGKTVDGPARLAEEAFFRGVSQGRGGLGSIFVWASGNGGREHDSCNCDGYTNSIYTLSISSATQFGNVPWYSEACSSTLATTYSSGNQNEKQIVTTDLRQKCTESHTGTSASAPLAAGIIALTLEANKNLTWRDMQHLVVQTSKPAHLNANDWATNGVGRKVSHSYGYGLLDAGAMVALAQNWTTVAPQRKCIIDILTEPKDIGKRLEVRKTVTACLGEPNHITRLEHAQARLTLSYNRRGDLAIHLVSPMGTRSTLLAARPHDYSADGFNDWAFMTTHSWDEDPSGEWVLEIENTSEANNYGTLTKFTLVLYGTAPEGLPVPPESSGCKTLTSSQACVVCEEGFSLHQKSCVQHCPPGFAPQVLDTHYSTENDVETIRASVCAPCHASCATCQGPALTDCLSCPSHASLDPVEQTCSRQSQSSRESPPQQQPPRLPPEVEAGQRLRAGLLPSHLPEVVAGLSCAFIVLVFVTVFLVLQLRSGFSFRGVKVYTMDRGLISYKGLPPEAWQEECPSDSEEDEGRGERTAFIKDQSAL
# Chain of Glucocorticoid receptor (Homo sapiens) (P04150 whole entry, looked up, the tested form may be a part): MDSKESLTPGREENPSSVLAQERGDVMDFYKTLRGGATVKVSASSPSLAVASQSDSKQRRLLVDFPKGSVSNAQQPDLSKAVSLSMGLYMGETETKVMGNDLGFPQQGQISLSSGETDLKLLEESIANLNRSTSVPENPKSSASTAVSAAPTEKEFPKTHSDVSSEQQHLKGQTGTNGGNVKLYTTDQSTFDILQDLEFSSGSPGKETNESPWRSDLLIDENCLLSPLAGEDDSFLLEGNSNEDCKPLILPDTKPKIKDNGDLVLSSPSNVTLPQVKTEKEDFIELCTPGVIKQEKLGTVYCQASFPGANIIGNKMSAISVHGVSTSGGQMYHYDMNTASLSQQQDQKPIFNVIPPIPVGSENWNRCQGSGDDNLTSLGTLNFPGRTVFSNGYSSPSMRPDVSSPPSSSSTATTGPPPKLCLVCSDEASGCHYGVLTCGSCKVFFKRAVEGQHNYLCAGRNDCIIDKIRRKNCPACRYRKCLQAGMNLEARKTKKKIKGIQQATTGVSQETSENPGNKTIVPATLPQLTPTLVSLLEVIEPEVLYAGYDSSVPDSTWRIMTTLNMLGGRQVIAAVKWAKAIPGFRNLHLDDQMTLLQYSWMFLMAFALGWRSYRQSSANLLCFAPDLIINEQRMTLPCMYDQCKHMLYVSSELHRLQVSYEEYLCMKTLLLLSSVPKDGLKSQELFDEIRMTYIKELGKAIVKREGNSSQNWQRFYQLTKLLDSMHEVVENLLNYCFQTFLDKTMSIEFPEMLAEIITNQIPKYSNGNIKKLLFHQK
# Chain of DNA dC->dU-editing enzyme APOBEC-3G (Homo sapiens) (Q9HC16 whole entry, looked up): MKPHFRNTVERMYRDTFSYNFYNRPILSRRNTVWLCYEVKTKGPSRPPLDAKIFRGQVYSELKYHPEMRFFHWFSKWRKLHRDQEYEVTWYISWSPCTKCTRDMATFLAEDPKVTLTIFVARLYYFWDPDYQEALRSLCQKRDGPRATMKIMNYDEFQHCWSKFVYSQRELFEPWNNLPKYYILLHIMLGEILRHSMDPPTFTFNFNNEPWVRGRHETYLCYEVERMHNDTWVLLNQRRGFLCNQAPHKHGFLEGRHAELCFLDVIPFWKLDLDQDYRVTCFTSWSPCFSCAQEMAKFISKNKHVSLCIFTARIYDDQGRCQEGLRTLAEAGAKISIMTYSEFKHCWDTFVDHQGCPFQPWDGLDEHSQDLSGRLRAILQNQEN
# Chain of Muscarinic acetylcholine receptor M1 (Rattus norvegicus) (P08482 whole entry, looked up): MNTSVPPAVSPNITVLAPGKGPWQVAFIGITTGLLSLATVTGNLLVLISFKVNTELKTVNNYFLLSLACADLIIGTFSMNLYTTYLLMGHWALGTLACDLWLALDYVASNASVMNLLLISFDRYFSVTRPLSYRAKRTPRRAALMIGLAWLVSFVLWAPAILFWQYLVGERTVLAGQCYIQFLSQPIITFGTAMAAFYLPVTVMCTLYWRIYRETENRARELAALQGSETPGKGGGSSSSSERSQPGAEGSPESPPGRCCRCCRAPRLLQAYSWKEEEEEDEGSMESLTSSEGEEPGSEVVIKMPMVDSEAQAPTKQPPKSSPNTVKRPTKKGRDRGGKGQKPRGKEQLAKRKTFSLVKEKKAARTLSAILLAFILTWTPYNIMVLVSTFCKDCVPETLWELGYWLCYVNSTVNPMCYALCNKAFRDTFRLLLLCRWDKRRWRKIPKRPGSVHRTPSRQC
# Chain of Cytochrome P450 1A2 (Homo sapiens) (P05177 whole entry, looked up): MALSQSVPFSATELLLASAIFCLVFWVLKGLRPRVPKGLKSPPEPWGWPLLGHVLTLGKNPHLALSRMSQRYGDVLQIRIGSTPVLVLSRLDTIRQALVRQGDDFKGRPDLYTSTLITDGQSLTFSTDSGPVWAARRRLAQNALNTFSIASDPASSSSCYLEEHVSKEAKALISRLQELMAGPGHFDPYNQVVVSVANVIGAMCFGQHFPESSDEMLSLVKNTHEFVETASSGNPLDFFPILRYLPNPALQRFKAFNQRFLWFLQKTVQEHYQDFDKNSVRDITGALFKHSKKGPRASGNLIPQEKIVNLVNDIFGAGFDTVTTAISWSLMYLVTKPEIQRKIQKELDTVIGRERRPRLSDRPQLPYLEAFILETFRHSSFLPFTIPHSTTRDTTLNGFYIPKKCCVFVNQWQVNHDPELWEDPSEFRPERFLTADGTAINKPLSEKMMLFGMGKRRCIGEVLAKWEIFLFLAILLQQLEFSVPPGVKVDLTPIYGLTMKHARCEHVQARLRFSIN
# Chain of Alpha-galactosidase (Coffea arabica) (Q42656 whole entry, looked up): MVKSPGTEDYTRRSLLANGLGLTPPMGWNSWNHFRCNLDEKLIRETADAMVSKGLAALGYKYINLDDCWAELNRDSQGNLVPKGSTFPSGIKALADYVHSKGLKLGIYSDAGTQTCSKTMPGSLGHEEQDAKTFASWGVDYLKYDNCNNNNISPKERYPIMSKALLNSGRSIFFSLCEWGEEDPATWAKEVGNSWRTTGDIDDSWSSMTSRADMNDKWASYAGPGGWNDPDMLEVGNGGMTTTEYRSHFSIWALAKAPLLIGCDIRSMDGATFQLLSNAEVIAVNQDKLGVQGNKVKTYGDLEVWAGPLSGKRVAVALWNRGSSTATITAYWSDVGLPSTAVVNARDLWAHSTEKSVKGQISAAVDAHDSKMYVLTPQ
# Chain of Cytochrome P450 3A4 (Homo sapiens) (P08684 whole entry, looked up): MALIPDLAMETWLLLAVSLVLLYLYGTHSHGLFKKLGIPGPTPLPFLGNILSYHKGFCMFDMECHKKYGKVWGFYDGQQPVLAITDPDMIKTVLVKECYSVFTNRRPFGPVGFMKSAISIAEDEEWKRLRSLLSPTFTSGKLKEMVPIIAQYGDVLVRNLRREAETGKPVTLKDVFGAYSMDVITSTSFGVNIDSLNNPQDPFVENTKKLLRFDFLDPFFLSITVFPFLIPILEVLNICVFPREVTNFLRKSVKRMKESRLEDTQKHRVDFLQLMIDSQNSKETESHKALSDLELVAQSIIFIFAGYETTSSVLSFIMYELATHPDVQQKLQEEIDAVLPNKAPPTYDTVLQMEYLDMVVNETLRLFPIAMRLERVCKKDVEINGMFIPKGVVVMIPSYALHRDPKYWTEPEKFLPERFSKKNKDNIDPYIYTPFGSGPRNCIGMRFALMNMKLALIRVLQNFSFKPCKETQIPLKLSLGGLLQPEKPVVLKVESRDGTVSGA
# Chain of Alpha-galactosidase A (Homo sapiens) (P06280 whole entry, looked up): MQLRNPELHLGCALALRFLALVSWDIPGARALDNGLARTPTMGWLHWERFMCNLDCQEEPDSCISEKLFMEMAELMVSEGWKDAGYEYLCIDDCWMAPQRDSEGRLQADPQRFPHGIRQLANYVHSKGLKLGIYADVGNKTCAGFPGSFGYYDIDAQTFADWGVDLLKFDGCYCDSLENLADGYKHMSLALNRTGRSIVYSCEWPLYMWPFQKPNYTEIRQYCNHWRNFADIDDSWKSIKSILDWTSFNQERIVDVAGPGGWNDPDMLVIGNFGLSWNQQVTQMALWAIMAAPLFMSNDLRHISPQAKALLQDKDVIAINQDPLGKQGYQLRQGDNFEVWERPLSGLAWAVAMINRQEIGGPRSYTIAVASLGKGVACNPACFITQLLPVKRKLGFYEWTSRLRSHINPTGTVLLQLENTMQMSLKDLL
compound,measurement,setting,value
CN(C(=O)Cc1ccc(Cl)c(Cl)c1)[C@@H](CN1CCCC1)c1cccc(OCC(=O)O)c1,outcome,[1],inactive
same,Potency,[2],inactive
same,"activity change, negative = inhibition",[3],9.54%
same,Potency,[4],> 46 µM
same,Potency,[5],> 46 µM
same,outcome,[6],inactive
same,Potency,[7],inactive
same,Potency,[8],inactive
same,Potency,[9],inactive
same,outcome,[10],inactive
same,outcome,[11],inactive
same,outcome,[12],inactive
same,outcome,[13],inactive
same,outcome,[14],inactive
same,outcome,[15],inactive
same,Potency,[16],inactive
same,Potency,[17],inactive
same,Potency,[18],inactive
same,Potency,[19],inactive
same,Potency,[20],inactive
same,Potency,[21],inactive
same,Potency,[22],inactive
same,Potency,[23],inactive
same,Potency,[24],inactive
Clc1cncc(N2CCNCC2)n1,Potency,[2],2 µM (active)
same,Potency,[4],> 46 µM
same,Potency,[5],> 46 µM
same,Potency,[25],inactive
same,Potency,[26],2 µM (active)
same,Potency,[7],inactive
same,Potency,[27],inactive
same,Potency,[16],inactive
same,Potency,[17],24.1 µM (active) and 10.8 µM (active)
same,Potency,[18],24.1 µM (active) and 8.57 µM (active)
same,Potency,[19],inactive
same,Potency,[28],15 µM (active)
same,Potency,[20],inactive
same,Potency,[21],inactive
same,Potency,[22],inactive
same,Potency,[23],inactive
COc1ccc(-c2coc3cc(O)cc(O)c3c2=O)cc1,Potency,[29],inactive
same,Potency,[30],inactive
C/C=C/CC(C)C(O)C1C(=O)NC(CC)C(=O)N(C)CC(=O)N(C)C(CC(C)C)C(=O)NC(C(C)C)C(=O)N(C)C(CC(C)C)C(=O)NC(C)C(=O)NC(C)C(=O)N(C)C(CC(C)C)C(=O)N(C)C(CC(C)C)C(=O)N(C)C(C(C)C)C(=O)N1C (stereo unspecified),Potency,[29],inactive
same,outcome,[31],inactive
CCN(CC)CCOc1ccc(C(=C(Cl)c2ccccc2)c2ccccc2)cc1,Potency,[29],inactive
O=C(/C=C/c1ccc(Cl)cc1)N[C@@]12CCC(=O)[C@@H]3Oc4c(O)ccc5c4[C@@]31CCN(CC1CC1)C2C5,Potency,[28],inactive
